Experiment [1] in a line: APR_HepG2_CellCycleArrest_24hr: Apredica 24-hour HepG2 Assay for Cell Cycle Arrest (AID 2282905).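 Note: cell cycle arrest scored as ratio of 2N to 4N nuclear DNA content.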 The following applies: imaging, actives raise or lower the signal. The procedure, abridged: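 Cell cycle arrest is scored from nuclear DNA content measured by high-content imaging of Hoechst 33342-stained HepG2 cells following 24-hour treatment at ten concentrations up to 200 uM, with DMSO as baseline.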

Experiment [2] can be described thus: APR_HepG2_NuclearSize_24hr: Apredica 24-hour HepG2 Assay for Nuclear Size (AID 2282907). The settings on record: high-content imaging, actives raise or lower the signal. The procedure, abridged:
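Compounds in DMSO (final 0.5%) were added to human HepG2 hepatoma cells at ten concentrations up to 200 uM for 24 hr. Fixed nuclei were stained with Hoechst 33342, and nuclear diameter was quantified from automated images.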

Experiment [3] can be described thus: APR_HepG2_CellLoss_24hr: Apredica 24-hour HepG2 Assay for Cell Loss (AID 2282908).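 For AC50: fit in both directions so a hit may be cell loss or gain.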 The following applies: high-content imaging. The procedure, abridged:
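Cell number is quantified by fluorescence imaging of Hoechst 33342-stained nuclei following dosing at 0.39–200 uM in 0.5% DMSO. Curves are fitted in both directions from the DMSO baseline.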

The nature of experiment [4]: APR_HepG2_MicrotubuleCSK_24hr: Apredica 24-hour HepG2 Assay for Microtubule CSK Stabilty (AID 2282909). The following applies: HepG2 microtubule cytoskeleton imaging, actives raise or lower the signal. The procedure, abridged: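 Steps: dose HepG2 for 24 h (0.39–200 uM, 0.5% DMSO); fix 30 min in 3.7% formaldehyde at room temperature; permeabilize; stain alpha-tubulin 60 min; image microtubule cytoskeleton at 20x. Signal change fitted in both directions relative to DMSO.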

Experiment [5] in a line: APR_HepG2_MitoticArrest_24hr: Apredica 24-hour HepG2 Assay for Mitotic Arrest (AID 2282910). The following applies: high-content imaging, actives raise or lower the signal. The gist of the method: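 Compounds are dosed onto HepG2 cells across ten concentrations up to 200 uM for 24 hr. Cells are then fixed in 3.7% formaldehyde, permeabilised, and labelled for phospho-histone H3 and nuclei; images are scored by cell cycle analysis and fitted bidirectionally relative to DMSO.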

Experiment [6] is described as follows: APR_HepG2_MitoMembPot_24hr: Apredica 24-hour HepG2 Assay for Mitochondrial Membrane Potential (AID 2282911). The following applies: imaging, actives raise or lower the signal. The gist of the method:
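Human hepatoma HepG2 cultures received ten compound concentrations up to 200 uM for 24 hr. Membrane-potential dye signal, captured by automated fluorescence microscopy, was scored for gain or loss against DMSO controls.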

A short description of experiment [7]: APR_HepG2_MitoMass_24hr: Apredica 24-hour HepG2 Assay for Mitochondrial Mass (AID 2282912). The settings on record: high-content imaging, actives raise or lower the signal. The gist of the method:
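The liver line HepG2 was dosed in duplicate across a 0.39–200 uM series, with final DMSO held at 0.5% v/v, and harvested at 24 hr. High-content imaging measured mitochondrial dye staining.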

The nature of experiment [8]: APR_HepG2_p53Act_24hr: Apredica 24-hour HepG2 Assay for p53 Activation (AID 2282913).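 Note: p53 protein immunofluorescence averaged per cell in HepG2 with Hoechst nuclei.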 The following applies: high-content imaging, actives raise or lower the signal. The gist of the method: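 Automated fluorescence imaging quantifies p53 immunostaining in HepG2 cells after a 24 hr exposure (0.39–200 uM, duplicate, 0.5% DMSO). Nuclei are located by Hoechst 33342 staining.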

A short description of experiment [9]: APR_HepG2_CellCycleArrest_72hr: Apredica 72-hour HepG2 Assay for Cell Cycle Arrest (AID 2282914). The settings on record: high-content imaging, actives raise or lower the signal. The gist of the method:
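Cell cycle arrest in HepG2 was scored from nuclear DNA content after 72 hr compound treatment (0.39–200 uM). Activity, either gain or loss, was fitted against the DMSO baseline.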

Experiment [10] is described as follows: APR_HepG2_CellLoss_72hr: Apredica 72-hour HepG2 Assay for Cell Loss (AID 2282915). The settings on record: high-content imaging. The gist of the method:
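Cell number comes from Hoechst 33342-labelled nuclei, imaged at 20x after 3.7% formaldehyde fixation. Dosing was 0.39–200 uM, ten concentrations in duplicate, 0.5% DMSO final, for 72 h. Bidirectional fit relative to DMSO baseline.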

Experiment [11] in a line: APR_HepG2_P-H2AX_72hr: Apredica 72-hour HepG2 Assay for H2AX Phosphorylation (AID 2282916).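 Note: phospho-histone H2A.x immunostain intensity per cell marking DNA damage.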 The settings on record: imaging, actives raise or lower the signal. The gist of the method: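 Following 72 hr treatment with 0.39–200 uM compound, HepG2 cells were formaldehyde-fixed, permeabilized and stained for phospho-H2A.x; signal was measured by high-content imaging and fitted bidirectionally against DMSO controls.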

Experiment [12] is described as follows: APR_HepG2_MitoMembPot_72hr: Apredica 72-hour HepG2 Assay for Mitochondrial Membrane Potential (AID 2282917). The following applies: imaging, actives raise or lower the signal. The procedure, abridged:
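Membrane potential read by MitoTracker Red CMXRos (250 nM, 30 min, pre-fixation) fluorescence imaging of HepG2 after 72 hr exposure. Ten concentrations, 0.39–200 uM, duplicate wells, 0.5% DMSO; fitted in both directions against DMSO baseline.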

The nature of experiment [13]: APR_HepG2_MicrotubuleCSK_72hr: Apredica 72-hour HepG2 Assay for Microtubule CSK Stabilty (AID 2282919). The following applies: HepG2 microtubule cytoskeleton, high-content imaging, actives raise or lower the signal. The procedure, abridged:
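Read-out is tubulin fluorescence intensity from high-content imaging of HepG2 cells, with nuclei identified by Hoechst 33342. Treatment lasts 72 h at 0.39–200 uM, and curves are fitted bidirectionally against the DMSO negative control.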

Experiment [14] in a line: APR_HepG2_P-H2AX_24hr: Apredica 24-hour HepG2 Assay for H2AX Phosphorylation (AID 2282920). The following applies: high-content imaging, actives raise or lower the signal. The procedure, abridged:
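Signal comes from a FITC-labeled secondary detecting phospho-histone H2A.x in fixed HepG2 cells, quantified by automated imaging at 20x. Dosing ran 24 hr across 0.39–200 uM with 0.5% v/v DMSO.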

A short description of experiment [15]: APR_HepG2_StressKinase_24hr: Apredica 24-hour HepG2 Assay for Stress Kinase (AID 2282922). The settings on record: HepG2 stress kinase (phospho-c-Jun) imaging, actives raise or lower the signal. The gist of the method: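 HepG2, 24 hr dosing, 0.39–200 uM in duplicate, 0.5% DMSO; formaldehyde fix (3.7%), 0.5% Triton X-100; anti-phospho-c-Jun + Cy3 secondary, Hoechst counterstain; ArrayScan imaging; bidirectional curve fit vs DMSO baseline.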

Experiment [16] in a line: APR_HepG2_p53Act_72hr: Apredica 72-hour HepG2 Assay for p53 Activation (AID 2282923).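 Note: average cellular p53 protein immunofluorescence intensity in HepG2 cells.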 The settings on record: high-content imaging, actives raise or lower the signal. The gist of the method: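 HepG2 monolayers receive test compounds in duplicate at ten concentrations (0.39 through 200 uM) for 72 hr. They are then formaldehyde-fixed, antibody-labelled for p53, Hoechst-stained and imaged, with activity fitted bidirectionally versus DMSO.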

Experiment [17] in a line: APR_HepG2_MitoMass_72hr: Apredica 72-hour HepG2 Assay for Mitochondrial Mass (AID 2282924).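 Note: MitoTracker Red CMXRos stain intensity per cell imaged as mitochondrial mass.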 The settings on record: high-content imaging, actives raise or lower the signal. The gist of the method:
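HepG2, 72 hr cmpd, 10 conc 0.39–200 uM in dup, DMSO 0.5% v/v. MitoTracker Red CMXRos 250 nM 30 min pre-fix; formaldehyde 3.7% fix 30 min RT. HCS imaging, gain/loss fit vs DMSO.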

Experiment [18] is described as follows: APR_HepG2_NuclearSize_72hr: Apredica 72-hour HepG2 Assay for Nuclear Size (AID 2282925). The settings on record: high-content imaging, actives raise or lower the signal. The gist of the method: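 HepG2; cpd 0.39–200 uM, 10 conc, duplicate; 72 h; DMSO 0.5% v/v; fix 3.7% formaldehyde 30 min RT; Triton permeabilization; Hoechst 2 ug/mL; HCS imaging 20x; nuclear diameter; gain/loss fit vs DMSO.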

Experiment [19] is described as follows: APR_HepG2_StressKinase_72hr: Apredica 72-hour HepG2 Assay for Stress Kinase (AID 2282921). The settings on record: HepG2 stress kinase (phospho-c-Jun) imaging, actives raise or lower the signal. The procedure, abridged: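 Fluorescence intensity of Cy3-tagged anti-phospho-c-Jun antibody, quantified per cell from Hoechst-defined nuclei across six images per well, served as the read-out following 72 h exposure (0.39–200 uM, 0.5% v/v DMSO).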

SMILES strings stand for the structures. Active and inactive are the calls of the source. Rule for the calls: active = hit-call score of the fitted dose curve at least 0.9, where 1 is the maximum; inactive = score below 0.9.

For orientation: AC50 means the concentration at which the activity in the assay is half-maximal.

`CCO[Si](CCCNC(N)=O)(OCC)OCC`: the result in experiment [1], in [2], in [3], in [4], in [5] and in experiment [6] was inactive. The molecule was classed as inactive in experiment [7], in experiment [8], in experiment [9], in experiment [10], in [11] and in [12]. The call in experiment [13], in [14], in experiment [15], in [16], in experiment [17] and in experiment [18] was inactive.

Take `Cc1cc2c(cc1C(F)(F)F)N(C(=O)Nc1ccc(Oc3cccnc3C)nc1)CC2`: the AC50 in experiment [1] was 2.58 µM (active); in [3], 50.2 µM (active); in [4], 43.6 µM (active); in experiment [5], 56.2 µM (active); in experiment [8], 45.7 µM (active); in [10], 9.35 µM (active). The AC50 is 22.2 µM (active) in experiment [11]; 38.4 µM (active) in experiment [13]; 43 µM (active) in [14]; 26.2 µM (active) in experiment [15]; 27.8 µM (active) in [16]. The molecule was called inactive in experiment [2], in experiment [6], in experiment [7], in [9], in experiment [12] and in experiment [17]. The molecule was classed as inactive in experiment [18].

On to `COCC(C)OCC(C)OCC(C)O` (stereo unspecified), for which the result in experiment [1], in experiment [2], in experiment [3], in experiment [4], in experiment [5] and in [6] was inactive. Also, the call in experiment [7], in [8], in [9], in experiment [10], in experiment [11] and in experiment [12] was inactive. Also, the result in experiment [13], in experiment [14], in experiment [19], in [15], in [16] and in experiment [17] was inactive. For the same molecule, the outcome in experiment [18] was inactive.

In the case of `Oc1ccccc1`, the outcome in experiment [1], in [2], in experiment [3], in experiment [4], in experiment [5] and in experiment [6] was inactive. The molecule was called inactive in [7], in experiment [8], in [9], in experiment [10], in [11] and in experiment [12]. Besides, the outcome in experiment [13], in [14], in experiment [19], in experiment [15], in experiment [16] and in experiment [17] was inactive. Besides, in experiment [18], the call was inactive.

Consider `CC1=CC(=O)/C(=C(/C)O)C(=O)O1`, for which the molecule was classed as inactive in experiment [1], in [2], in experiment [3], in experiment [4], in experiment [5] and in [6]. Further, the call in experiment [7], in experiment [8], in experiment [9], in experiment [10], in experiment [11] and in [12] was inactive. Also, the outcome in experiment [13], in experiment [14], in experiment [19], in experiment [15], in [16] and in [17] was inactive. Moreover, the call in [18] was inactive.

Consider `CCN(CC)C(=O)c1cc(S(=O)(=O)Cc2ccccc2)c(N2CCC(c3ccccc3)CC2)cc1N(CC)CCN(C)C`, for which the AC50 was 75.9 µM (active) in experiment [1]; 5.48 µM (active) in experiment [3]; 11.1 µM (active) in experiment [4]; 1.59 µM (active) in [5]; 23.1 µM (active) in experiment [7]; 18.6 µM (active) in experiment [8]. Besides, the AC50 was 3.21 µM (active) in [9]; 2.54 µM (active) in experiment [10]; 0.876 µM (active) in experiment [11]; 1.88 µM (active) in experiment [12]; 7.7 µM (active) in experiment [13]; 1.93 µM (active) in experiment [14]. For the same molecule, the molecule was called inactive in experiment [2], in experiment [6], in experiment [15], in experiment [16], in experiment [17] and in experiment [18].

For the origin of these results see PubChem BioAssay (EPA / NIEHS).
